Hsp90 Hop PPI – changes Hsp90-Hop TPR2A binding signal, up or down; AlphaScreen TPR2A-His6 binding biotin-Hsp90 C-terminal peptide; Potency, µM (doses to about 57 µM), without a hit: at the highest dose activity change, negative = inhibition; 71,000 tested, 0.44% active; active means well fitted curve in either direction with a large enough effect; inconclusive means small, poorly fitted or top-dose-only effect, or another doubt; further: potency means the concentration at half of the fitted maximal effect; on the % scale 0 is the no-effect control and ±100 the full control effect
p53ts 39C kill – kills p53ts cells at the nonpermissive temperature; H1299-p53A138V viability at 39C, ATP luminescence, 24 h; Potency, µM (top dose mostly 46.1 µM), without a hit: top-dose activity change, negative = cell killing, usual class: cytotoxic; 130,000 tested, 1.5% active; further: potency means the concentration at half of the fitted maximal effect; on the % scale 0 is the no-effect control and ±100 the full control effect; nearly all actives have a fitted effect of over 55% in size
IkB sig inh – suppresses IkB signaling in ABC-DLBCL reporter cells; ABC-DLBCL IkBa-CBG/CBR dual luciferase ratio, 4 h; response scale: scaled: untreated 0%, proteasome inhibitor 100%; Potency, µM (titrated, usually from 57.1 µM), for the others: at the top dose IkBa stabilization activation; 110,000 tested, 0.04% active; AID 445; active means well fitted curve in the direction sought with a large enough effect in the signal ratio, not every such curve was filed as active; inconclusive means small, poorly fitted or top-dose-only effect, or a change in a side signal; the % refers to the signal ratio;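 further: potency means the concentration at half of the fitted maximal effect; the direction sought is a rising ratio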
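Curves were fitted separately to fusion (green), unfused (red) and ratio luminescence, then classed by r2, magnitude and activity. Cells: OCI-Ly3, 4 h compound plus doxycycline at 37C; 10 uM MG-132 defined full response.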
FLuc inh – blocks Photinus pyralis firefly luciferase activity | 72,000 tested, 2.2% active | Potency, µM (series often up to 57.1 µM), inactives show at the top dose activity change, negative = inhibition, most hits filed as inhibitors | purified firefly luciferase, luminescence, 8 min; further: potency means the concentration at half of the fitted maximal effect; on the % scale 0 is the no-effect control and ±100 the full control effect; nearly all actives have a fitted effect of over 40% in size
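Luminescence read-out after 8 min at room temperature; enzyme reaction used luciferin plus 10 uM ATP (linear range) in imidazole buffer pH 7.2 with KCl, MgCl2, Tween 20 and BSA. Each sample was run as a titration.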
p53ts 32C tox – cytotoxicity in p53ts cells at permissive temperature; Potency, µM (highest dose often 46.1 µM), for inactives: at the highest dose activity change, negative = cytotoxicity, hits mostly cytotoxic; H1299-p53A138V at 32C, ATP luminescence viability, 24 h; AID 924; 130,000 tested, 0.93% active;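 further: potency means the concentration at half of the fitted maximal effect; 0% = DMSO and -100% = full killing by reference compound; nearly all actives have a fitted effect of over 55% in size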
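Viability by ATPlite luminescence after 24 h compound treatment (up to 46 uM) at the permissive 32C. Cells are H1299 carrying p53 A138V. Scale runs from DMSO basal to 100 uM tamoxifen as full kill; AC50 from Hill fits.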
IMPase cell inh – cell-permeable inhibitors of inositol monophosphatase (IMPase) | CHO-M1 cells, IP1 accumulation, HTRF TR-FRET ratio | inhibition (IP1 accumulation), % at 46.1 µM | 120,000 tested, under 10 active; active means well fitted curve in the direction sought with a large enough effect in the signal ratio, not every such curve was filed as active; inconclusive means small, poorly fitted or top-dose-only effect, or a change in a side signal; inactive means no such curve, though single readings can be large or run the other way; the % refers to the signal ratio;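 further: cells stimulated with carbachol in lithium chloride buffer; plate controls were DMSO basal wells for no effect and reference inhibitor wells for full effect; higher means more IMPase inhibition seen as more IP1 and lower FRET ratio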
Target sequence (P97697 whole entry, looked up): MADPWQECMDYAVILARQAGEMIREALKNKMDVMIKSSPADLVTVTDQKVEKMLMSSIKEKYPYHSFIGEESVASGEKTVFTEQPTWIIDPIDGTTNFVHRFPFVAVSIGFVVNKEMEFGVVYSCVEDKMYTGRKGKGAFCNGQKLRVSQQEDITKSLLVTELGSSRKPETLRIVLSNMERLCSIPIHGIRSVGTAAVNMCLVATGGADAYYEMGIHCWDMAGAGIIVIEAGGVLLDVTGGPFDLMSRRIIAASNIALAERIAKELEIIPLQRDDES
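Measured: the HTRF emission ratio (665/620 nm) plus the 620 nm donor channel, each fitted to the Hill equation to give AC50. Cells were CHO-M1 given compounds up to 46 uM and a 30 min carbachol stimulation at 37C.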
Numbers without * were called inactive; u = inconclusive; x = no result shown; [ ] = dose if it differs, or a comment. Shown is part of a subset that was picked to be rich in hits. Unless noted, the call rests on the fitted dose curve; in most records, active means well fitted curve in the direction sought with a large enough effect; inconclusive means small, poorly fitted or top-dose-only effect, or another doubt; inactive means no such curve, though single readings can be large; an effect the other way counts as inactive or inconclusive.

SMILES	Hsp90 Hop PPI	p53ts 39C kill	IkB sig inh	FLuc inh	p53ts 32C tox	IMPase cell inh
Cn1c(=O)c2sccc2n2c(CCCC(=O)Nc3ccc(Oc4ccc(Cl)cc4)cc3)nnc12	x	-22.9%	u	x	0.7%	x
CCOC(=O)C1=C(CN(CC)Cc2ccccc2)NC(=O)NC1c1ccc(OC(C)C)cc1 (stereo not given)	x	19.4%	u	x	31.6%	x
COc1ccc2nc(NC(=O)c3cc(=O)c4ccccc4o3)sc2c1	x	10µM*	u	x	u	x
O=C1c2ccccc2NC(c2ccc3c(c2)OCCO3)N1c1ccc2c(c1)OCCO2 (stereo not given)	0.9%	5.01µM*	0.1%	20µM*	6.31µM*	-3.5
O=S(=O)(c1cccc(C(F)(F)F)c1)n1c(/C=C/c2ccccc2)nc2ccccc21	x	12.6µM*	-1.4%	x	12.6µM*	x
Cc1ccc(NC(=O)CSc2nnc3[nH]c(=O)cc(-c4ccccc4)n23)cc1Cl	x	1.58µM*	u	x	u	x
Oc1ccc(Cl)c2cccnc12	x	-14.0%	x	x	-10.0%	x
Cn1c(CNc2nc3ccccc3n2C)nc2ccccc21	u	0.8%	4.2%	-1.9%	1.2%	2.0
CCN(CC)CC(C)CNC(=O)c1cc(-c2ccc(Br)s2)nc2ccccc12 (stereo not given)	x	u	u	x	-22.1%	x
S=C1SCN(C2CCCCCCCCCCC2)CN1C1CCCCCCCCCCC1	-2.3%[11 µM]	1.8%[9.22 µM]	0.8%[11.4 µM]	3.3%[11.4 µM]	5.2%[9.22 µM]	x
CCCC(=O)Nc1ccc2nn(-c3ccc(CC)cc3)nc2c1	x	10µM*	-4.5%	x	-17.4%	-5.7
CCCN(CCC)CC(O)Cn1cc(/C=C/C(=O)c2ccc(C)cc2)c2ccccc21 (stereo not given)	x	12.6µM*	u	x	u	x
CCCN(CCC)CC(O)Cn1cc(/C=C/C(=O)c2ccc(Br)cc2)c2ccccc21 (stereo not given)	x	7.94µM*	u	x	-21.2%	x
Cc1ccc(Nc2nc(N)nc(CSc3nccn3C)n2)cc1	-7.7%	u	-2.5%	20µM*	u	3.0
COc1cc(C(=O)Oc2c(CN3CCOCC3)cc(Cl)c3cccnc23)cc(OC)c1OC	-10.3%[2.3 µM]	12.6µM*	u	1.9%	u	2.0
COc1ccc(C(NC(C)=O)c2ccc3cccnc3c2O)c(OC)c1 (stereo not given)	15.8µM*	u	5.9%	0.9%	u	-2.1
CCN(CC)C(C)CN1c2ccccc2Sc2ccccc21 (stereo not given)	x	25.1µM*	x	x	-18.8%	x
O=C1c2ccccc2-c2onc3c(Br)cc(NC4CCCCC4)c1c23	x	9.1%	u	x	-2.1%	x
COc1ccccc1/C=C/c1nc2ccccc2n1C(C)C	x	15.8µM*	-5.3%	x	u	6.1
COc1ccc(Nc2nc3c(S(=O)(=O)c4ccccc4)nnn3c3ccc(Cl)cc23)cc1	x	10µM*	-0.3%	x	u	x
O=C(O)c1ccc(Cl)c(S(=O)(=O)Nc2ccccc2F)c1	x	-1.2%	x	x	-1.5%	x
O=C(CSc1nc2scc(-c3ccco3)c2c(=O)n1-c1ccccc1)NCC1CCCO1 (stereo not given)	-9.9%	8.8%	7.94µM*	-3.0%	2.8%	-1.7
O=C(Nc1nc(-c2ccccc2)cs1)c1cccs1	4.7%	-11.9%	u	12.6µM*	u	-2.5
COc1cccc(CNC(=O)CSc2nnc(C)c3c(C)n(-c4ccccc4)nc23)c1OC	x	25.1µM*	u	x	-6.4%	x
Cc1ccc(NS(=O)(=O)c2cnc(N)nc2)c(C)c1	x	-25.2%	1.4%	x	-0.9%	x
SMILES	Hsp90 Hop PPI	p53ts 39C kill	IkB sig inh	FLuc inh	p53ts 32C tox	IMPase cell inh
CC1CCN(C(=O)c2cc(-c3ccc(Cl)cc3)on2)CC1	x	0.2%	u	x	8.4%	x
COc1ccc2nc(NC(=O)c3cnccn3)sc2c1	-25.1%	u	u	12.6µM*	u	4.3
FC(F)(F)c1cc(-c2ccccc2)nc(NCC2CCCO2)n1 (stereo not given)	31.6µM*	18.7%	u	-0.8%	40.0%	0.6
COc1ccc(C(=O)COC(=O)CN2CC(=O)Oc3ccccc32)cc1Br	6.31µM*	-11.3%	u	-2.5%	u	0.9
O=C(Oc1ccc(Cl)cc1)c1cc(-c2ccc3c(c2)OCCO3)on1	x	u	1.0%	x	-14.9%	x
C=CCn1c(SCC(=O)NCC2CCCO2)nc2scc(-c3ccco3)c2c1=O (stereo not given)	-3.2%	-4.8%	2.2%	-0.7%	13.0%	-10.6
CCOc1ccc(CNC(=O)CCS(=O)(=O)c2cc3c(cc2Cl)NC(=O)CO3)cc1OC	x	x	x	x	-7.9%	x
COc1ccc(C(=O)NCCn2ccc3ccccc32)cc1OC	-6.5%	-6.7%	u	10µM*	-13.0%	12.6
Cc1ccccc1OCC(=O)Nc1cccc(N(C)S(C)(=O)=O)c1	-3.9%	-21.5%	11.2%	20µM*	-18.4%	u
CCN(c1ccccc1)S(=O)(=O)c1ccc(NC(=O)c2nc(S(C)(=O)=O)ncc2Cl)cc1	x	3.16µM*	-2.1%	x	u	x
CCCCS(=O)(=O)c1oc(-c2ccc(F)cc2)nc1S(=O)(=O)c1ccccc1	x	2µM*	u	x	10µM*	x
CN(C)c1nc(N)c(C(=O)Nc2cccnc2)nc1Cl	x	5.01µM*	x	x	12.6µM*	x
Cc1ccc2nc(/C(C#N)=C/c3ccc(-c4cccc(Cl)c4)o3)[nH]c2c1	x	3.98µM*	u	x	u	-11.3
Cc1cccc(OCC(O)Cn2c(=N)n(CCN3CCCCC3)c3ccccc32)c1 (stereo not given)	-6.5%	12.6µM*	u	3.2%	-15.2%	3.1
C[C@H](Cc1ccc(O)c(O)c1)[C@@H](C)Cc1ccc(O)c(O)c1	u	20µM*	6.2%[11.4 µM]	-2.8%[11.4 µM]	u	9.2
COc1ccc(C2CC(c3ccccc3)=NN2C(=O)c2cccs2)cc1 (stereo not given)	x	x	x	x	x	1.7
O=C(Nc1nc2c(Cl)cccc2s1)c1ccc(Br)o1	1.5%	-1.3%	u	-10.9%	-8.0%	8.6
CCOc1ccc(CCNC(=O)c2cc3cc4cc(OC)ccc4nc3s2)cc1OCC	x	-2.4%	-0.7%	x	2.4%	u
